This test is described as follows: NCI Yeast Anticancer Drug Screen. Data for the rad50 strain (AID 155).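 Further: 0% = growth of vehicle-only cultures of the same strain.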 To be noted: S. cerevisiae rad50 strain growth inhibition, stronger effect = higher value. The method, then:
Growth inhibition of yeast strains with defined genetic alterations is measured as a screen for potential anti-cancer activity. Selected strains with alterations in DNA damage repair or cell cycle control were exposed to compounds and growth inhibition was measured relative to vehicle treated controls. The strain used in this assay is rad50

The mark [1] stands for this setting: at 5.0 µM (retest, dose inferred, filed as 0.5).
The mark [2] stands for this setting: at 50.0 µM (retest, dose inferred, filed as 5.0).

This is part of a sample that, as a whole, favours compounds with a hit. Of some 79,000 tested, about 15% had one in any assay. Unmarked numbers belong to inactive results. Active and inactive are the calls of the source. No stated cut-off is given here; in the data, active means growth inhibition above about 70%; inactive means the rest.

As for `N=C(N)c1ccc(N=Nc2c(O)ccc3c2[nH]c2ccccc23)cc1`, the growth inhibition is, setting by setting: (at 1.2 µM) -2%; (at 3.7 µM) 11%; under setting [1], 57%; (at 11.0 µM) 91% (active); (at 33.0 µM) 95% (active); under setting [2], 98% (active). Further, the growth inhibition was 97.8% (active) (at 50.0 µM) and 95% (active) (at 100.0 µM).
On to `O=S(=O)(CCC[C@H]1[C@@H](CCOCc2ccccc2)C2CCCN1O2)c1ccccc1` (stereo not given in full), for which the growth inhibition was -3% (at 1.2 µM); -13% (at 3.7 µM); -9% under setting [1]; -13% (at 11.0 µM); 10% (at 33.0 µM); -11% under setting [2]. Also, the growth inhibition is -4.6% (at 50.0 µM) and 22% (at 100.0 µM).
With `Cn1c(COc2ccc(/C=N/NC(=O)CCC(=O)N/N=C/c3ccc(OCc4c[n+]5ccccc5n4C)cc3)cc2)c[n+]2ccccc12`, the growth inhibition was 1% (at 1.2 µM); 2% (at 3.7 µM); -11% under setting [1]; 1% (at 11.0 µM); 5% (at 33.0 µM); 55% under setting [2]. The growth inhibition was 49.1% (at 50.0 µM) and 97% (active) (at 100.0 µM).
Take `c1cc(Nc2ccc3c(c2)OCO3)c2cc(C3CCCCC3)ccc2n1`: the growth inhibition by setting is: (at 1.2 µM) 19%; (at 3.7 µM) -14%; under setting [1], 4%; (at 11.0 µM) 5%; (at 33.0 µM) 5%; under setting [2], 48%. Besides, the growth inhibition runs as follows: (at 50.0 µM) 99.3% (active); (at 100.0 µM) 73% (active).
As for `CC1(C)CC(=O)C(C(CC(c2ccccc2)c2cc3c(cc2O)OCO3)C2=C(O)CC(C)(C)CC2=O)=C(O)C1` (stereo not given), the growth inhibition is, setting by setting: (at 1.2 µM) -2%; (at 3.7 µM) 1%; under setting [1], 11%; (at 11.0 µM) 33%; (at 33.0 µM) 77% (active); under setting [2], 96% (active). Also, the growth inhibition is, setting by setting: (at 50.0 µM) 94.8% (active); (at 100.0 µM) 83% (active).

The values are drawn from PubChem BioAssay (NCI).
